Several values for one entry are separate records, joined by “and”; a condition that tells them apart may be missing. Equal values may be shown once. About 11,000 (3.5%) of roughly 310,000 compounds were called active. About 4% were inconclusive and are not listed. This is one part of a sample in which actives are shown more often than they occur. Values without a mark were called inactive. Calls come from the whole dose curve; as a rule, active = well fitted inhibition curve with a large enough effect; inconclusive = small, poorly fitted or top-dose-only effect, or another doubt; inactive = no such curve, though single readings can be large or run the other way.
target: 4'-phosphopantetheinyl transferase ffp (Bacillus subtilis) (UniProt Q9F4F7); assay: qHTS Assay for Inhibitors of Bacillus subtilis Sfp phosphopantetheinyl transferase (PPTase); details: Biochemical Sfp PPTase activity;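 note: the enzyme is Sfp with the accession as filed and its product quenches rhodamine fluorescence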;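 for largest response in the series, negative = inhibition: 0% = enzyme reaction without inhibitor and -100% = no enzyme wells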
Description: Assay Submitter: Michael Burkart, University of California, San Diego
Screening Center PI: Austin, C.P.
Screening Center: NIH Chemical Genomics Center [NCGC]
The covalent attachment of a phosphopantetheinyl (4'-PP) arm to a variety of synthases and other proteins is a key posttranslational protein modification. The 4'-PP is installed on the proteins post-translationally from coenzyme A (CoA) on a conserved serine residue by action of phosphopantetheinyl transferase (PPTase) enzymes. Phosphopantetheinylation is essential for synthase activity, and removal of the PPTase gene precludes natural product synthesis in microorganisms, or in the case of fatty acid biosynthesis, renders the organism unviable. PPTase enzymes belong to a distinct structural superfamily. Within bacteria, these enzymes are grouped into two classes based upon primary structure, the AcpS-Type and Sfp-Type PPTases.
Sfp-type PPTases, corresponding to an activator of surfactin production in Bacillus subtilis, are responsible for modifying type I polyketide and nonribosomal peptide synthases of prokaryotes. Sfp-type PPTases are responsible for the activation of a variety of pathogen-associated virulence factors. Among these compounds are toxins such as mycolactone from Mycobacterium ulcerans, siderophores such as vibriobactin from Vibrio cholerae or mycobactin from Mycobacterium tuberculosis, as well as the mycolic acids which form the waxy cell wall of Mycobacteria. The biosyntheses of these natural products are considered attractive targets for drug design.
In search of small molecule Sfp-PPTase inhibitors, a fluorescence quenching assay was developed for detection of Bacillus subtilis Sfp-PPTase enzymatic activity in a miniaturized high-throughput format. The consensus ybbr acceptor peptide […] was N-terminally labeled with Black Hole Quencher-2 (BHQ-2) and used in combination with rhodamine-labeled coenzyme A as a co-substrate.
Inhibition of Sfp-PPTase was detected by recording the fluorescence intensity change over a 30-minute reaction period at a 525 nm excitation and 598 nm emission. Reagents were supplied by Michael Burkart and Timothy Foley, University of California at San Diego.
This BioAssay deposition is for validation of the developed Sfp-PPtase assay.
Assay Buffer: 50 mM Hepes-Na pH 7.6, 10 mM MgCl2, 0.01% Nonidet P-40, and 0.01% BSA.
3 uL of Sfp-PPTase enzyme (final concentration 15 nM) and 1 uL of substrate mixture (final concentration for rhodamine-CoA and BHQ-2-YbbR 5 uM and 12.5 uM, respectively) dispensed in columns 1, 2, 5 - 48. Columns 1 and 2 used to generate neutral control (uninhibited reaction)
Three uL of reagents, consisting of buffer (in columns 3 and 4 as negative control) and Sfp-PPTase (in columns 1, 2, 5 - 48) were dispensed into 1,536-well Greiner black solid bottom plate. Compounds (23 nL) were transferred via Kalypsys pintool equipped with 1,536-pin array. The plate was incubated for 15 min at room temperature, followed by the addition of 1 uL substrate to start the reaction. The plate was then centrifuged at 1000 rpm for 15 seconds, and the fluorescence intensity recorded on a ViewLux High-throughput CCD imager (Perkin-Elmer) using standard BODIPY optics (525 nm excitation and 598 nm emission). The plate was then incubated for 30 minutes, and a second read on the ViewLux was performed. The fluorescence intensity difference over the 30-minute period was used to calculate the respective reaction rate for each well.
Potency is the fitted concentration of half-maximal effect.

| Structure (SMILES) | Potency | largest response in the series, negative = inhibition |
| --- | --- | --- |
| COC1=C[C@]23CCCN2CCc2cc4c(cc2[C@@H]3[C@@H]1O)OCO4 |  | 1.35% |
| CCOC(=O)c1c(C)c(C(=O)N2CCC3(CC2)OCCO3)c(C)n1CC |  | -3.49% |
| c1ccc(N2CC[C@@]3(CCCNC3)C2)nc1 |  | -23.5% |
| CO[C@@H]1C[C@@H](C[C@H]2CC[C@H](C)[C@@H]([C@@H](C)C(=O)O)O2)O[C@]2(O[C@](C)([C@H]3CC[C@@](C)(C4OC([C@H]5O[C@@](O)(CO)[C@H](C)C[C@@H]5C)C[C@@H]4C)O3)C[C@H]2C)[C@@H]1C (some centres not stated) |  | 23.4% |
| COC1CC(OC2CC[C@@]3(C=O)C4CC[C@]5(C)C(C6=CC(=O)OC6)CC[C@@]5(O)C4CC[C@]3(O)C2)OC(C)C1O (some centres not stated) |  | 2.96% |
| COc1ccc(N2C(=O)/C(=C/c3ccco3)C(=O)NC2=S)cc1 | 11.2 µM (active) |  |
| COc1cc(Cn2c(N)c(C(=O)NCc3ccco3)c3nc4ccccc4nc32)cc(OC)c1OC | 56.2 µM (active) |  |
| C/C(=C\C=C/[C@@H](C)C(=O)O)[C@H]1CN[C@H](C(=O)O)[C@@H]1CC(=O)O | 63.1 µM (active) |  |
| CCNC[C@H](O)c1cccc(O)c1 |  | 18.1% |
| CC(=O)c1c(O)c(C)c(O)c(Cc2c(O)c3c(c(C(=O)/C=C/c4ccccc4)c2O)OC(C)(C)C=C3)c1O |  | -11.4% and -12.1% and -5.71% |
| CN1C2CC3CC1C(O3)C2O (configuration not stated) |  | -0.102% |
| Cc1c(C(=O)O)cccc1-n1c(C)cc(/C=C2\C(=O)NC(=O)N(c3ccc4c(c3)OCO4)C2=O)c1C |  | -16.8% |
| CC(=O)[O][Sn]([c]1ccccc1)([c]1ccccc1)[c]1ccccc1 | 1.41 µM (active) |  |
| CC1CCCCN1Cc1cccnc1 (configuration not stated) |  | -23.2% |
| C=CCN1CCC23c4c5ccc(O)c4O[C@H]2C(=O)CC[C@@]3(O)C1C5 (some centres not stated) |  | 7.15% |
| O=c1[nH]c(=O)n(-c2ccccc2)c(O)c1C=NC12CN3CN(CN(C3)C1)C2 |  | -28% |
| O=C1NC(=O)N(c2ccccc2)C(=O)/C1=C/c1ccc([N+](=O)[O-])s1 | 35.5 µM (active) |  |
| O=C(Nc1cccc(F)c1)N1CC[C@@]2(CCCN(C(=O)Oc3ccccc3)C2)C1 |  | -5.07% |
| Cc1ccc2c(c1)=C/C(=C\c1c(O)[nH]c(=O)[nH]c1=O)C(=O)N=2 | 28.2 µM (active) |  |

| Structure (SMILES) | Potency | largest response in the series, negative = inhibition |
| --- | --- | --- |
| Cc1ncsc1CCCl | 79.4 µM (active) |  |
| C1CC[C@H]([C@@]23C[C@H](C[C@H]4CCCN[C@H]42)[C@@H]2CCCCN2C3)NC1 |  | 15.7% |
| O=C(OCC1O[C@@H](OC(=O)c2cc(O)c(O)c(O)c2)[C@@H](OC(=O)c2cc(O)c(O)c(O)c2)[C@@H](OC(=O)c2cc(O)c(O)c(O)c2)[C@@H]1OC(=O)c1cc(O)c(O)c(O)c1)c1cc(O)c(O)c(O)c1 (some centres not stated) | 25.1 µM (active) |  |
| COc1ccc(CCn2c(O)c(C=NC3CC3)c(=O)[nH]c2=O)cc1OC |  | 12.3% |
| CN(C)C[C@H]1CCCC[C@]1(O)c1cccc(O)c1 |  | 5.94% |
| C[C@@]12CCC3C(CC[C@@H]4CC(O)CC[C@@]34C)C1CCC2O (some centres not stated) |  | 7.22% |
| O=C1CCc2cccc3c2N1CC3 |  | -2.12% |
| CN(C)CC1CCCCC1OC(=O)c1ccc(Cl)c(Cl)c1 (configuration not stated) |  | -11.6% |
| O=C(Nc1cccc2ccccc12)N1CCC2(CC1)OCCO2 |  | 0.463% |
| C[N+]12CN3CN(CN(C3)C1)C2 |  | 12.8% |
| CN(C)C1C(=O)C(C(N)=O)=C(O)[C@@]2(O)C(=O)C3=C(O)c4c(O)cccc4[C@@](C)(O)C3C[C@@H]12 (some centres not stated) |  | -32.6% |
| O=c1[nH]c(O)c(C=Nc2cc(F)cc(F)c2)c(=O)[nH]1 |  | -4.22% |
| COc1ccc(CNCCc2ccc3c(c2)OCO3)c(OC)c1OC |  | -17.5% |
| CN(C)C(=O)NC(O)C(Cl)(Cl)Cl (configuration not stated) |  | 0.838% |
| COc1cccc(-c2nc3ccc(N4CCN(C)CC4)cc3[nH]2)c1 |  | -7.35% |
| O=C1NC(=O)C(CCc2ccccn2)(Cc2cccc(Cl)c2Cl)C(=O)N1c1ccc(Br)cc1 (configuration not stated) |  | 4.65% |
| CCN1C[C@]2(COC)C(O)C[C@H](OC)[C@@]34C5C[C@]6(O)C(OC)C(O)[C@](OC(C)=O)(C5C6OC(=O)c5ccccc5)C(C(OC)C23)C14 (some centres not stated) |  | 5.25% |
| CC(C)c1ccc(O)c(CN2CCN(c3ccccc3)CC2)c1 |  | 7.52% |
| COc1cc(C(=S)N2CCOCC2)ccc1O |  | 14.2% |

| Structure (SMILES) | Potency | largest response in the series, negative = inhibition |
| --- | --- | --- |
| CCCN(C/C=C/I)C1CCc2ccc(O)cc2C1 (configuration not stated) |  | -26.2% |
| O=[N+]([O-])c1ccc(C2C3C(c4ccccc4)=NC4(CCCCC4)N32)cc1 (configuration not stated) |  | -4.07% |
| O=C(O)c1ccccc1NC(=O)C1C2CCC(O2)C1C(=O)O (configuration not stated) |  | 2.88% |
| CC(C(=O)Nc1ccc(Cl)cc1Cl)N1CC=C(c2ccccc2)CC1 (configuration not stated) | 56.2 µM (active) |  |
| N[C@H](Cc1o[nH]c(=O)c1Cl)C(=O)O | 79.4 µM (active) |  |
| c1ccc2c(c1)[I+]c1ccccc1-2 |  | -15.8% and 9.27% |
| COc1cccc(N2C(=O)NC(=O)/C(=C\c3ccc([N+](=O)[O-])s3)C2=O)c1 | 31.6 µM (active) |  |
| O=C1N=c2ccccc2=C/C1=C\c1c(O)[nH]c(=S)[nH]c1=O | 25.1 µM (active) |  |
| O=C(O)C1CSC(c2cccnc2)N1 (configuration not stated) | 56.2 µM (active) |  |
| CC[N+]1(CCOC(=O)C(O)(c2ccccc2)c2ccccc2)CCCCC1 |  | 12% |
| CCC1(c2ccccc2)C(=O)NC(=O)N(C)C1=O (configuration not stated) |  | 9.18% |
| COc1ccccc1N1CCN(C(CNC(=O)Oc2ccccc2)c2cccnc2)CC1 (configuration not stated) |  | 2.8% |
| C=CCN1CCC2(C)c3cc(O)ccc3CC1[C@@H]2C (some centres not stated) |  | 3.98% |
| COc1ccc(C2CC(c3cccs3)=NN2c2nc(C)c(C(C)=O)s2)cc1OC (configuration not stated) | 39.8 µM (active) |  |
| O=C(N/N=C/c1ccc([N+](=O)[O-])o1)c1cc([N+](=O)[O-])cc([N+](=O)[O-])c1O |  | -16.6% |
| CCc1nnc(NS(=O)(=O)c2ccc(N=Cc3c(O)n(-c4ccccc4)c(=O)[nH]c3=O)cc2)s1 |  | -8.17% |
| CN(C)[C@@H]1C(=O)C(C(N)=O)=C(O)[C@@]2(O)C(=O)C3=C(O)c4c(O)cccc4[C@@](C)(O)C3CC12 (some centres not stated) |  | -6.86% |
| O=c1c2ccccc2nc(-c2ccco2)n1-c1ccc(Br)cn1 |  | -3.04% |
| CCCCCCN=C(CC)c1c(O)n(CCCC)c(=O)[nH]c1=O |  | -9.2% |

Source: PubChem BioAssay AID1490 (National Center for Advancing Translational Sciences (NCATS), 2009)
